This is a sample that favours compounds with a hit; in the whole collection about 17% have one here.
ATXN2 expr inh: Primary qHTS for Inhibitors of ATXN expression | HEK-293 ATXN2-luciferase reporter, luminescence, 24 h | Potency, µM (doses to about 57 µM), without a hit: at the highest dose activity change, negative = inhibition, hits mostly inhibitors | 360,000 tested, 0.72% active; further: on the % scale 0 is the no-effect control and ±100 the full control effect; nearly all actives have a fitted effect of over 55% in size
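qHTS (up to 57 uM final) was run with 24 h compound exposure of reporter cells at 37 °C. Each well was multiplexed: SteadyGlo luminescence measured ATXN2-luciferase expression after a fluorogenic Gly-Phe-AFC viability readout (25 uM final).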
DT40 TDP1 CPT: qHTS for Inhibitors of human tyrosyl-DNA phosphodiesterase 1 (TDP1): qHTS in cells in presence of CPT. chicken DT40 Tdp1-/-;hTDP1 cells + 20 nM CPT, ATP luminescence, 48 h. Potency, µM (top dose mostly 46.2 µM), for the others: at the top dose activity change, negative = growth inhibition, hits mostly inhibitors. 420,000 tested, 12% active; further: on the % scale 0 is the no-effect control and ±100 the full control effect; nearly all actives have a fitted effect of over 55% in size
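Cell growth measured by CellTiter-Glo luminescence after a minimum 48 h, 37 C compound exposure with 20 nM CPT in Tdp1-knockout DT40 cells stably expressing hTDP1, seeded 400/well; qHTS titration format.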
HepG2 viability: qHTS for Inhibitors of TGF-b: Cytotox Counterscreen; HepG2 CAGA-GFP viability, ATP luminescence, 18 h; Potency, µM (series often up to 46.1 µM), inactives show top-dose activity change, negative = cytotoxicity, most hits filed as cytotoxic; 410,000 tested, 0.76% active; AID 588856, 2011
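CellTiter-Glo luminescence gave cytotoxicity after 18 hours at 37 degrees C. The cells were HepG2 CAGA-GFP in 1% FBS DMEM, stimulated with 500 pg/mL TGF-beta after compound addition. %Activity was normalised to no-cell wells (complete cell-killing) and DMSO (no toxicity), and curves were fitted and classified.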
S2 tox: Viability Counterscreen for Primary qHTS for Inhibitors of ATXN expression; S2 cells (HEK-293 line with an ATXN2-luciferase reporter) viability, CellTiter-Fluor protease fluorescence, 24 h; Potency, µM (titrated, usually from 56.7 µM), most hits filed as cytotoxic; 400,000 tested, 0.49% active; AID 651635, 2014; further: nearly all actives have a fitted effect of over 40% in size
TDP1 cell noCPT: qHTS for Inhibitors of human tyrosyl-DNA phosphodiesterase 1 (TDP1): qHTS in cells in absence of CPT | AID 686978, 2013 | DT40 Tdp1-/- hTDP1 cells, no CPT, ATP luminescence, 48 h | 420,000 tested, 15% active | Potency, µM (highest dose often 46.2 µM), inactives show at the highest dose activity change, negative = growth inhibition, actives largely listed as inhibitors; further: on the % scale 0 is the no-effect control and ±100 the full control effect; nearly all actives have a fitted effect of over 55% in size
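Stably hTDP1-transfected Tdp1-null chicken DT40 cells were treated with library compounds minus camptothecin and grown for at least 48 hr at 37 °C, after which cellular ATP was quantified by luminescence.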
TGFb inhibitor: qHTS for Inhibitors of TGF-b | HepG2 CAGA-GFP TGF-b/SMAD3 reporter, GFP fluorescence, 18 h; TGF-beta stimulated, 500 pg/mL final | Potency, µM (titrated, usually from 46.1 µM), inactives show at the top dose activity, negative = inhibition, actives largely listed as inhibitors | 410,000 tested, 1.2% active | AID 588855, 2011; further: on the % scale 0 is the no-effect control and ±100 the full control effect; nearly all actives have a fitted effect of over 65% in size
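Smad-responsive CAGA-GFP expression was quantified in HEPG2 cells exposed to compounds and 500 pg/mL final TGF-beta for 18 h at 37 degrees C; unstimulated wells defined full inhibition.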
Starred values were filed as active, the others as inactive; i = inactive; u = inconclusive; x = no result shown; ! = not active in a repeat; [ ] = remark or other dose. The call rests on the fitted dose curve; in most records, active means well fitted curve in the direction sought with a large enough effect; inconclusive means small, poorly fitted or top-dose-only effect, or another doubt; inactive means no such curve, though single readings can be large; an effect the other way counts as inactive or inconclusive. Potency means the concentration at half of the fitted maximal effect.

SMILES	ATXN2 expr inh	DT40 TDP1 CPT	HepG2 viability	S2 tox	TDP1 cell noCPT	TGFb inhibitor
C#CCOCCOCCOCCNc1nc(N2CCN(C(=O)[C@H](CCC(=O)O)n3cc(C(N)CO)nn3)CC2)nc(N2CCN(C(=O)[C@H](CCC(=O)O)n3cc(C(N)[C@H](C)CC)nn3)CC2)n1 (some centres undefined)	-1%	-17%	-13%	i	-4%	-11%
CCOc1ccc2ccccc2c1/C=N/NC(=O)c1cc(C)[nH]n1	1%	-4%	-6%	i	9%	-2%
COc1ccc(-n2c(C)nc3sc4c(c3c2=O)CCC4)cc1	10%	-17%	-10%	i	u	6%
Cc1ncn(-c2ccccc2)c1-c1ccccc1	-11%	u	-3%	i	-24%	-24%
Cc1c(CC(=O)N[C@@H](C)C(=O)O)c(=O)oc2cc3c(cc12)CCC(C)(C)O3	x	11%	-7%	i	-23%	-5%
CCCNC(=O)Nc1nc(C(N)c2ccc(OC)cc2)cs1 (centres undefined)	5%	-21%	-50%	i	-22%	61%
O=C(Cn1c(=O)oc2cc(S(=O)(=O)N3CCCCC3)ccc21)Nc1cccc(Cl)c1	u	8.2µM*	-26%	u	9.2µM*	u
Cc1cc(C)cc(C(=O)N2CC(=O)Nc3ccc(C)cc3C2c2ccccc2)c1 (centres undefined)	u	u	-50%	u	u	u
Cn1nc(C(=O)Nc2cc(F)ccc2F)c2c1-c1ccccc1SC2	x	-25%	-24%	x	u	8%
CCOc1cc(C(=O)N2CC(=O)Nc3ccc(C)cc3C2c2ccccc2)cc(OCC)c1OCC (centres undefined)	9%	18µM*	0%	i	21µM*	10%
Cc1ccc(C(=O)NCC(=O)Nc2ccncc2)s1	-13%	-10%	-3%	i	-3%	4%
COc1ccc(C2=Nc3ccccc3NC(=O)C2N(CCc2ccccc2)C(=O)c2cccs2)cc1 (centres undefined)	0%	u	8%	u	u	u
O=C1c2ccccc2NC(c2cccc(O)c2)N1c1ccccc1 (centres undefined)	8%	u	-10%	i	u	2%
Cn1c(=O)n(C)c2cc([N+](=O)[O-])c(N3CCN(C(=O)c4ccccc4Br)CC3)cc21	u	u	-10%	i	21µM*	-1%
O=C(CSc1nnnn1C1CCCCC1)Nc1nc2c(s1)CCCC2	-2%	15µM*	-22%	u	21µM*	-24%
Cc1cccc(C)c1N=C1SC(CC(=O)Nc2c(C)cccc2C)C(=O)N1CCc1ccccn1 (centres undefined)	-9%	u	-19%	i	16µM*	0%
Cc1ncoc1C(=O)NC1CCCc2c1cnn2-c1cc(F)cc(F)c1 (centres undefined)	x	-29%	-18%	u	26µM*	5%
CCOc1ccc(NC(=O)C2CCCN(c3nnc(-n4c(C)ccc4C)s3)C2)cc1 (centres undefined)	x	u	-14%	x	u	x
CC[C@]12c3[nH]c4ccc(OC)cc4c3CCN1C(=O)C(CC(=O)NCCc1ccccn1)C[C@@H]2C(=O)N1CCN(C(=O)c2ccco2)CC1 (some centres undefined)	10%	6%	4%	i	-9%	-6%
O=C(CN1C(=O)CC(c2ccccc2)=Nc2ccccc21)Nc1ccc(Br)cc1	-16%	u	-9%	i	21µM*	-4%
O=C(Nc1cccc(Cl)c1)OCCOCCOC(=O)Nc1cccc(Cl)c1	u	u	-3%	i	16µM*	-1%
COc1ccc(C(=O)N2CCCCC2CCN2CCOCC2)cc1 (centres undefined)	x	-20%	8%	x	-11%	13%
O=C(C[C@@H]1C/C=C\CC[C@H](Cc2ccc(F)cc2)C(=O)OC[C@@H]2CCCN2C1=O)N[C@H](CO)Cc1ccccc1	u	6.5µM*	-31%	u	5.2µM*	17%
c1ccc([C@H]2CN3C(=N2)Sc2ccccc23)cc1	115%	18µM*	-23%	i	u	u
CNC(=S)N1N=C(c2ccc(C)cc2)CC1c1ccc(Cl)cc1 (centres undefined)	-7%	13µM*	-23%	i	10µM*	-7%
SMILES	ATXN2 expr inh	DT40 TDP1 CPT	HepG2 viability	S2 tox	TDP1 cell noCPT	TGFb inhibitor
CC(=O)c1c(C)n(C)c2ccc(OC(=O)c3ccc([N+](=O)[O-])cc3)cc12	1%	-21%	-1%	i	14%	7%
COc1ccc(NC(=O)c2c[nH]c(=O)n(-c3ccc(C)c(C)c3)c2=O)c(OC)c1	-4%	u	-26%	i	u	-5%
Cc1ccccc1CN1[C@H](C)[C@H](c2ccccc2)OCCS1(=O)=O	x	u	-6%	x	13µM*	u
Cc1nc(C)c(C(=O)NCc2nc(-c3cccc(NC(=O)c4ccccn4)c3)oc2C)s1	x	3.3µM*	x	u	2.9µM*	x
C(=C\c1ccccc1)/CN1CCN(C(c2ccccc2)c2nnnn2Cc2ccccc2)CC1 (centres undefined)	0%	29µM*	-17%	u	u	u
c1ccc(CCNc2ncnc3sccc23)nc1	x	6.5µM*	-41%	i	7.3µM*	-19%
CC(C)(c1ccccc1)c1ccc(OCCN2CCOCC2)cc1	x	u	-12%	i	16µM*	-9%
C[C@@H]1C=C(C(=O)N2CCN(Cc3ccccc3)CC2)O[C@H](OCc2ccc(CO)cc2)C1	-21%	-20%	-50%	i	-4%	-14%
CC(C)(C)c1ccc(S(=O)(=O)N2CCC(O)(c3ccc(Cl)cc3)CC2)cc1	x	u	-44%	u	18µM*	13µM*
CC(Cc1ccccc1)=NNc1ccc([N+](=O)[O-])cc1[N+](=O)[O-]	0%	16µM*	6%	u	7.3µM*	0%
COc1ccc2nc(NC(=O)c3cccc(-c4cc5ccccc5oc4=O)c3)sc2c1	u	16µM*	-52%	u	16µM*	-16%
CCCOc1ccc(C(=O)NC(=S)N2CCN(c3cc4c(cc3F)c(=O)c(C(=O)O)cn4CC)CC2)cc1	-8%	16µM*	16%	i	15µM*	-5%
Cc1ccc2nc(-c3ccc(N4CCOCC4)cc3)c(Nc3ccccc3C)n2c1	-31%	16µM*	-98%	u	18µM*	-2%
CCOC(=O)c1c(NC(=O)Cn2nnc3ccccc32)sc2c1CCC(C)C2 (centres undefined)	-8%	23µM*	-2%	i	23µM*	-10%
COc1ccc(-c2cc(-c3ccccc3)nc(SC(C)C(=O)O)c2C#N)cc1 (centres undefined)	-6%	u	-5%	i	26µM*	-13%
Cc1ccc(S(=O)(=O)N2CCC(C(=O)Nc3ccccc3N3CCCC3)CC2)c(C)c1	-20%	u	-6%	i	u	19%
COc1ccc(N2CCN(CCCNC(=O)c3cnn(-c4ccc(C)cc4)c3-n3cccc3)CC2)cc1	x	5.8µM*	-15%	x	5.2µM*	u
